# From PubChem BioAssay AID686977 (Southern Research Specialized Biocontainment Screening …, 2013)
# The campaign covered roughly 9,400 compounds. Fewer than 10 were called active. Inconclusive results (about 5%) are left out. The rule behind the calls is not given here. Not all results are given here. Measured potencies and affinities stand elsewhere.
# Assay: Vibrio cholerae quorum sensing activators, luminescence (AID 686977)
# Settings: V. cholerae quorum sensing reporter, 6 h, hits give high values; dose 50, dose unit µM unless noted
row,Structure (SMILES),luminescence
1,CC(=O)CC(c1ccccc1)S(=O)(=O)c1ccc(C)cc1 (configuration not stated),40 (inactive)
2,CCN(CC)c1ncnc2sc(C(=O)N3CCN(c4ccc(OC)cc4)CC3)c(C)c12,160 (inactive)
3,c1cc2c3c(cccc3c1)NC1(CCCCC1)N2,40 (inactive)
4,O=C(Nc1ccc(Cc2ccncc2)cc1)c1ccc(Cl)c([N+](=O)[O-])c1,0 (inactive)
5,COc1cccc(S(=O)(=O)NCc2ccc(C(=O)NCC3CCCO3)cc2)c1 (configuration not stated),40 (inactive)
6,O=C(Nc1ccc2c(c1)OCCO2)c1ccc(CN2CCOCC2)cc1,0 (inactive)
7,COCCOC(=O)C1=C(C)NC2=C(C(=O)CC(c3cccs3)C2)C1c1ccsc1 (configuration not stated),40 (inactive)
8,CCN1CCN(c2nc3c(c(=O)[nH]c(=O)n3C)n2CCSc2nc3ccccc3s2)CC1,0 (inactive)
9,CCc1ccc(C2CC(c3ccc(F)cc3)Nc3nc(N)nn32)cc1 (configuration not stated),40 (inactive)
10,COc1ccccc1C(=O)N1CCNC(=O)C1CC(=O)Nc1cccc(C)c1 (configuration not stated),0 (inactive)
11,O=C(O)c1[nH]c2ccccc2c1CC(=O)N1CCOCC1,0 (inactive)
12,Cc1cc(C(=O)Nc2c(C)nn(Cc3ccc(F)cc3)c2C)on1,0 (inactive)
13,COC(=O)c1ccc(NC(=O)CN(Cc2ccc(Cl)cc2)S(C)(=O)=O)cc1,0 (inactive)
14,CC(C)SCCCOc1ccc(C(C)(C)C)cc1,0 (inactive)
15,CCOC(=O)C1CCCN(c2c(NCCCN(C)c3ccccc3)c(=O)c2=O)C1 (configuration not stated),0 (inactive)
16,COC(=O)c1ccc(NC(=O)CSc2nnc(COc3ccc4c(c3)CCCC4)o2)cc1,40 (inactive)
17,CCC(=O)NCCCOc1ccccc1,0 (inactive)
18,O=C(Nc1ccc2c(c1)CCC2)c1cc(S(=O)(=O)N2CCN(c3ccccc3)CC2)ccc1Cl,0 (inactive)
19,CCOC(=O)c1sc2nc(C)cc(C)c2c1NC(=O)c1ccco1,0 (inactive)
20,CCOC(=O)N1CCC(NC(=O)C(Cc2ccccc2)NC(=O)C2CCCCC2)CC1 (configuration not stated),0 (inactive)
21,CCOc1cc(N2CCOCC2)c(OCC)cc1NC(=O)CN1CCc2ccccc2C1,0 (inactive)
22,CCn1ncc(C2=NOC(C(=O)NCc3ccc(OC)cc3)C2)c1C (configuration not stated),0 (inactive)
23,COc1ccc(-n2c(Cn3c(=O)sc4ccccc43)nnc2SCC(=O)N2CCCCC2)cc1,0 (inactive)
24,COc1ccc(NC(=O)c2c(NC(=O)CNCc3ccco3)sc3c2CCC3)c(OC)c1,40 (inactive)

row,Structure (SMILES),luminescence
1,COC(=O)c1nc2cc(C)ccn2c1F,40 (inactive)
2,Cc1ccc(NS(=O)(=O)c2cc(C(N)=O)ccc2C)cc1,0 (inactive)
3,Cc1ccc([N+](=O)[O-])cc1N=Cc1ccc(Br)s1,40 (inactive)
4,CC(=O)N(c1ccc(Br)cc1)C1C=CS(=O)(=O)C1 (configuration not stated),0 (inactive)
5,Cc1cc2ccccc2n1CCNC(=O)c1cccs1,0 (inactive)
6,Cc1cc(C)nc(NC(=O)c2cnc3sccn3c2=O)n1,0 (inactive)
7,CCn1c(=O)cc(OCC(=O)NCCC(C)C)c2ccccc21,40 (inactive)
8,C=CCNC(=O)CN(c1cccc(Br)c1)S(C)(=O)=O,0 (inactive)
9,CCOC(=O)c1c(-c2ccccc2)csc1NC(=O)c1ccc(S(=O)(=O)N2CC(C)OC(C)C2)cc1 (configuration not stated),40 (inactive)
10,COc1cc(C(=O)N(Cc2cccc(Cl)c2)C2CCS(=O)(=O)C2)cc(OC)c1OC (configuration not stated),40 (inactive)
11,Cc1ccc2oc(=O)c3cnn(CC(=O)NC4CCN(Cc5ccccc5)CC4)c3c2c1,0 (inactive)
12,CC(C)C(=O)Nc1nc2cc3c(cc2s1)OCO3,0 (inactive)
13,COC(=O)c1[nH]c2cc(OC)ccc2c1NC(=O)CCN1CCN(c2ccccc2)CC1,40 (inactive)
14,O=C(Nc1cccc(F)c1)c1cccnc1N1CCOCC1,80 (inactive)
15,COc1ccccc1N1CCN(C(=O)Oc2ccccc2)CC1,0 (inactive)
16,COc1cc(S(=O)(=O)N2CCC(N3CCCCC3)CC2)ccc1-n1cnnn1,0 (inactive)
17,CC(Oc1ccc(-c2ccccc2)c(F)c1)c1ccn(S(=O)(=O)c2ccc(F)cc2)n1 (configuration not stated),120 (inactive)
18,COc1ccccc1NC(=O)C1=C(C)NC(=O)NC1c1ccc(C)cc1 (configuration not stated),80 (inactive)
19,O=C(O)CCCSCC(=O)Nc1ccccc1,0 (inactive)
20,O=C(C[n+]1ccc(C(=O)N/N=C/c2ccc(OCc3ccccc3)cc2)cc1)c1ccccc1,0 (inactive)
21,CCOC(=O)C1=C(C)Nc2nnnn2C1c1ccc(OC)c(Br)c1 (configuration not stated),0 (inactive)
22,Cc1c(Cl)cccc1NC(=O)CN1C(=O)CSc2ncccc21,0 (inactive)
23,O=c1cc(NC2CCCCC2)c2ccccc2o1,0 (inactive)
24,CCOc1ccc(CNC(=O)C(CC)n2nc(C)n3c(cc4occc43)c2=O)cc1OC (configuration not stated),0 (inactive)

row,Structure (SMILES),luminescence
1,CNc1ccccc1-c1nc2ccccc2n(C)c1=O,0 (inactive)
2,O=C(Nc1ccc(Cl)cn1)C1CCCN1S(=O)(=O)c1ccc(Cl)cc1 (configuration not stated),0 (inactive)
3,CCC(Oc1ccccc1)C(=O)Nc1ccccc1OC (configuration not stated),0 (inactive)
4,CCOCCn1c(SCCc2ccccc2)nc2c1c(=O)[nH]c(=O)n2C,0 (inactive)
5,Cc1nn(C2CCS(=O)(=O)C2)c(Cl)c1/C=C/C(=O)OCC(=O)Nc1ccccc1OC(F)F (configuration not stated),0 (inactive)
6,COc1ccc(S(=O)(=O)Cc2ccc(C(=O)NCc3ccccn3)o2)cc1,0 (inactive)
7,CCOC(=O)N1CCN(C(=O)CSc2nc3c([nH]c4ccccc43)c(=O)n2C)CC1,40 (inactive)
8,C#CCN1C(=O)C2C(C(=O)NC)C3C=CC2(O3)C1C(=O)NCc1ccc(OC)cc1 (configuration not stated),40 (inactive)
9,CCCNC(=O)C(NS(=O)(=O)c1ccc2c(c1)c(=O)n(C)c(=O)n2C)c1ccccc1 (configuration not stated),40 (inactive)
10,CN[C@H]1[C@@H](O)[C@H](O[C@H]2[C@@H](O)[C@@H](OC3OC(CN)=CCC3N)[C@H](N)C[C@@H]2N)OC[C@@]1(C)O (some centres not stated),"40 [dose 10, dose unit µg/mL] (inactive)"
11,CCc1ccc(CCC(=O)Nc2ccc(C)c(C)c2)o1,0 (inactive)
12,CCc1cccc(OCCOCCN2CCCC2)c1,40 (inactive)
13,CCOC(=O)c1ccccc1NC(=O)c1cc(S(=O)(=O)N2CCOCC2)ccc1F,0 (inactive)
14,Cc1ccc(S(=O)(=O)CCc2nnc(NC(=O)C3CCCO3)s2)cc1 (configuration not stated),0 (inactive)
15,COC(=O)c1cc(-c2ccc(Br)cc2)n[nH]1,0 (inactive)
16,CN(C)S(=O)(=O)c1ccc(S(=O)(=O)N2CCN(CCC#N)CC2)cc1,40 (inactive)
17,COc1cc(C2Nc3ccc4ncccc4c3C3=C2C(=O)CC(C)(C)C3)cc(OC)c1O (configuration not stated),0 (inactive)
18,CN(CC(=O)N1CCc2ccccc2C1)S(=O)(=O)c1ccc2c(c1)c(=O)n(C)c(=O)n2C,40 (inactive)
19,CCOc1ccc(CCNC(=O)Cn2c(=O)oc3ccccc32)cc1OCC,0 (inactive)
20,COC(=O)c1cc(=O)n(CCc2ccc(OC)c(OC)c2)c(=Nc2ccc(F)c(Cl)c2)s1,40 (inactive)
21,CCc1nnc(NC(=O)CSc2nnc(-c3ccco3)n2C)s1,0 (inactive)
22,CN/C(=C/[N+](=O)[O-])NCCSCc1csc(CN(C)C)n1,"0 [dose 10, dose unit µg/mL] (inactive)"
23,CCCCCCN1CC(O)=C(c2ccccc2)C1=N,0 (inactive)
24,CC1CCN(C(=O)CSc2nc3c(cnn3-c3ccc(Cl)cc3)c(=O)[nH]2)CC1,0 (inactive)
